Hits are enriched below; roughly 2.2% of the tested compounds scored in any of these assays.
FUS yeast rescue: suppressors of FUS proteinopathy in yeast; S. cerevisiae FUS-expressing, growth rescue, OD600, 24 h; Potency, µM (doses to about 76.6 µM), hits mostly activators; 390,000 tested, 0.24% active;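 also: plate controls were DMSO vehicle for no effect and reference control for full effect; nearly all actives have a fitted effect of over 55% in size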
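S. cerevisiae expressing FUS from galactose induction served as the toxicity model. Growth after 24hr at 30C, read as absorbance at 600 nm, indicates suppression of toxicity; compounds dosed at several concentrations.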
Abeta rescue: compounds reversing amyloid beta toxicity in yeast | yeast expressing A-beta42, growth rescue, OD600, 48 h; response scale: 0% DMSO, 100% iron-clioquinol control | Potency, µM (highest dose often 46.1 µM), actives largely listed as activators | 410,000 tested, 0.063% active; also: nearly all actives have a fitted effect of over 55% in size
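Yeast A-beta toxicity model in growth medium with pinned compounds, 48 h at 30 C; growth read as absorbance at 600 nm. Normalized to FeCl3/clioquinol equimolar mix (positive) and DMSO (negative).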
TDP43 rescue: rescues yeast growth from TDP-43 toxicity | 410,000 tested, 1.8% active | AID 652104 | TDP-43 expressing yeast growth rescue, BacTiter-Glo, 24 h | Potency, µM (doses to about 46.1 µM), for inactives: at the top dose growth rescue (activation), actives largely listed as activators; also: % of control where 0% means no effect; nearly all actives have a fitted effect of over 50% in size
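Growth rescue of TDP-43-toxic yeast measured as ATP luminescence (BacTiter-Glo). Cells grown to mid-log in raffinose, induced in galactose at OD600=0.02, exposed to compound 24 hr at 30 deg C.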
Mito fusion act: inhibitors of mitochondrial division or activators of mitochondrial fusion; S. cerevisiae fusion-defective mutant growth rescue, CellTiterGlo 48 h; Potency, µM (top dose mostly 46.1 µM), for the others: at the highest dose growth rescue (activation), most hits filed as activators; 320,000 tested, 0.23% active; also: % of control where 0% means no effect; nearly all actives have a fitted effect of over 45% in size
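Growth-rescue viability read-out: after 48 h at the non-permissive 37C in glycerol/ethanol YPEG, yeast mitochondrial fusion mutants are measured by CellTiterGlo luminescence; compounds (23 nl pinned per well) restoring growth score as division inhibitors or fusion activators.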
aSyn rescue: rescues yeast growth from alpha-synuclein toxicity; Yeast expressing alpha-synuclein, growth rescue, BacTiter-Glo, 24 h; Potency, µM (highest dose often 46.1 µM), without a hit: at the top dose growth rescue (activation), hits mostly activators; 370,000 tested, 0.14% active; AID 652106; also: % of control where 0% means no effect; nearly all actives have a fitted effect of over 65% in size
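Readout is rescue of growth in alpha-synuclein-expressing yeast, so inhibitors of toxicity appear as activators. Growth after 24 hr at 30 deg C in galactose medium is quantified by luminescence.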
An asterisk follows results filed as active; i = inactive; ? = inconclusive; / = no result shown; ! = repeats disagree; [ ] = another dose, or the depositor's remark. Calls follow the shape of the dose curve; as a rule, active = well fitted curve in the direction sought with a large enough effect; inconclusive = small, poorly fitted or top-dose-only effect, or another doubt; inactive = no such curve, though single readings can be large; an effect the other way counts as inactive or inconclusive. Potency is read from the fitted curve at half-maximal effect.

SMILES | FUS yeast rescue | Abeta rescue | TDP43 rescue | Mito fusion act | aSyn rescue
CCOc1ccccc1NC(=O)Cn1nc2c3cc(F)ccc3n(Cc3cccc(C)c3)cc-2c1=O | i | i | -4% | / | /
COc1ccccc1NC(=O)Cn1c(=O)n(Cc2nc(-c3ccccc3)no2)c(=O)c2ccccc21 | i | i | 29% | / | /
CCCCCC1CCC(C(=O)NNC(=S)NCC)CC1 (stereo not drawn) | i | i | 0% | -11% | -12%
COc1ccc(N=Nc2nc3ccc(Br)cc3n2C)cc1 | i | i | 13µM* | -5% | -15%
CC[C@]12c3[nH]c4ccccc4c3CCN1C(=O)C(CC(=O)NC/C=C(\C)CCC=C(C)C)C[C@@H]2C(=O)N1CCN(C(=O)C2CC2)CC1 (stereo partly drawn) | 18µM* | i | 0% | / | -10%
O=C(NCc1ccco1)C1CCCN(c2ncccn2)C1 (stereo not drawn) | i | / | / | / | /
CC(C)CC(NC(=O)OC(C)(C)C)c1cn([C@@H](CCCCNC(=O)OC(C)(C)C)C(=O)N2CCN(C(=O)OC(C)(C)C)CC2)nn1 (stereo partly drawn) | 7.9µM* | i | 1% | -3% | 0%
Cc1cc(C)n2nc(SCc3c(F)cccc3Cl)nc2n1 | i | i | ? | 1% | -3%
Oc1ccc(Br)cc1-c1nc2cnccn2c1NC1CCCC1 | i | i | 22µM* | 21% | 11%
COc1ccc(OCC(=O)NCCS(=O)(=O)N2CCN(c3cccc(Cl)c3)CC2)cc1 | i | i | ? | / | /
O=C(c1c[nH]c(C(=O)N2CCN(c3ccccc3F)CC2)c1)c1cccc(Cl)c1Cl | i | 3.2µM* | 25µM* | 0% | ?
COc1ccccc1-c1nnc(SC/C(O)=C(\C#N)c2nc3ccccc3[nH]2)n1C1CCCCC1 | 28µM* | i | 1% | / | 2%
O=C(CSc1nnc(COc2ccc(Cl)cc2Cl)o1)Nc1ccccn1 | i | i | -9% | -7% | 0%
CCc1sc(C(=O)Nc2ccc(NC(C)=O)cc2)cc1C | i | i | 0% | 4% | 0%
COc1ccc(C(O)c2nc(-c3cccs3)cs2)cc1 (stereo not drawn) | i | i | 16µM* | / | 18%
COc1ccc(CCN(Cc2cccs2)S(=O)(=O)c2ccc(C)s2)cc1OC | i | / | / | / | /
Cc1cc(C)c(NC(=O)CSc2nc(=O)[nH]c3c2CCCC3)c(C)c1 | i | i | 9% | / | /
CCOc1cc(C)c(S(=O)(=O)N2CCCCC2)cc1C | i | ? | ? | ? | 16µM*
Cc1ccccc1-c1nnc(SCC(=O)N(C)C2CCCCC2)o1 | i | i | 12% | / | /
O=C1c2ccccc2S(=O)(=O)c2cc(C(=O)N3CCN(c4ccc(Cl)cn4)CC3)ccc21 | i | i | 20µM* | / | 6%
CCC[C@H]1[C@@H](OC(=O)NCc2ccc(OC)c(OC)c2)CC[C@@]23CCCN2C(=O)CCC[C@@H]13 | i | / | / | / | /
Cc1c(NC(=O)CSc2ccc(Cl)cc2)cccc1-c1nc2ncccc2o1 | i | i | 14µM* | 2% | 2%
Nc1nc2ccc(Cl)cc2cc1C(=O)NCc1ccccc1Br | i | / | / | / | /
Cc1ccccc1CNC(=O)C1CCCN(c2ncccn2)C1 (stereo not drawn) | i | / | / | / | /
Cc1ccc(NC(=O)c2c(C)nn(-c3ccccc3)c2Cl)cc1 | i | i | 13µM* | 3% | 1%
SMILES | FUS yeast rescue | Abeta rescue | TDP43 rescue | Mito fusion act | aSyn rescue
CC1CCN(C(=O)CSCC(=O)Nc2nc(-c3cccs3)cs2)CC1 | ? | i | 35µM* | 18% | -16%
CCCCS/C(=C(/C#N)C(N)=O)c1cc2c([nH]1)CCCC2 | i | i | ? | 13µM* | 10%
O=C(c1ccc(Cl)c(Cl)c1)N1CCC(=O)N(C(COCc2cccc(Cl)c2)Cc2ccccc2)CC1 (stereo not drawn) | ? | i | 1% | 35µM* | ?
O=[N+]([O-])c1ccc(Oc2cccc(Br)c2)c2ccncc12 | i | i | 16µM* | 12% | 6%
CN(N=Cc1ccccc1O)c1ccc2ccccc2n1 | i | i | -2% | / | -16%
COc1ccc(C2Nc3ccc(NC(C)=O)cc3C(=O)N2Cc2ccccc2)cc1COc1ccc(NC(C)=O)cc1 (stereo not drawn) | / | / | / | / | 3%
COc1ccc(NC(=O)CN(C)C(=O)CSc2ccc3c(c2)OCCO3)cc1 | i | i | -4% | 2% | 0%
C=C1C=C(C)n2ncc(C(=O)NCCCCCC)c2N1 | / | / | / | / | 0%
CCn1c2ccccc2c2nnc(SCc3ccccc3)nc21 | i | i | 25µM* | 16µM* | -18%
Cc1cccc(NC(=O)CN2C(=O)N/C(=C/c3ccc(C)s3)C2=O)c1 | / | i | -7% | -1% | -3%
O=c1oc(=O)c2ccccc2c2ccccc12 | / | i | 0% | / | 4%
Cc1cccc(-n2cnc3cc(C(=O)N4CCc5ccccc54)ccc32)c1 | / | i | 13µM* | 7% | 24%
c1cncc(-c2ccc3[nH]ccc3c2)c1 | i | i | 10% | 8% | 1%
CC(C)C[C@H](NC1(C(=O)NCCc2c[nH]c3ccccc23)CCC1)C(=O)NCCCc1ccccc1 | i | / | / | / | /
CCOC(=O)c1ccccc1NC(=O)Cn1nnc2sc3c(c2c1=O)CCCC3 | i | i | 20% | / | /
O=[N+]([O-])c1cccc(/C=N\N=C2c3ccccc3-c3ccccc32)c1O | / | i | -33% | ? | -8%
Cc1ccc(S(=O)(=O)N2CCN(C(=O)COC(=O)c3ccccc3Cl)CC2)c(C)c1 | i | i | 25µM* | 0% | 24%
O=C(/C=C/c1ccccc1[N+](=O)[O-])OCC(=O)c1ccccc1 | i | i | 20µM* | -6% | 10%
COc1ccc(CCNC(=O)Cc2c(C)c3cc4c(C(C)(C)C)coc4c(C)c3oc2=O)cc1 | i | i | -2% | / | /
O=C(Nc1ccc(Br)c(C(F)(F)F)c1)c1ccc(C(F)(F)F)cc1 | i | i | -92% | -26% | -47%
COc1ccc2c(C)cc(SCn3nnc4ccccc4c3=O)nc2c1 | i | i | 7% | 1% | 3.5µM*
Cc1cc(=O)oc2cc(O)cc(O)c12 | i | i | 4% | / | -1%
CC1(C)CC(=O)c2cc(C(=O)NCCc3ccccc3)c(=O)[nH]c2C1 | / | / | / | / | 0%
COc1cc(C)c(S(=O)(=O)N2CCCC2)cc1C | i | ? | 6% | -10% | 14µM*
CCOC(=O)C1CCN(S(=O)(=O)c2ccc(N3CCCCS3(=O)=O)cc2)CC1 | i | i | 18%[9.22 µM] | / | /

From PubChem
